{"source": "PubChem BioAssay (NCATS)", "note": "Unmarked numbers belong to inactive results. Records with an inconclusive call do not appear. Active and inactive are the calls of the source. The call rests on the fitted dose curve; in most records, active means well fitted curve in the direction sought with a large enough effect; inconclusive means small, poorly fitted or top-dose-only effect, or another doubt; inactive means no such curve, though single readings can be large; an effect the other way counts as inactive or inconclusive.", "data": [{"biological_target": "Cytochrome P450 3A4 (Homo sapiens) (UniProt P08684)", "sequence (P08684 whole entry, looked up)": "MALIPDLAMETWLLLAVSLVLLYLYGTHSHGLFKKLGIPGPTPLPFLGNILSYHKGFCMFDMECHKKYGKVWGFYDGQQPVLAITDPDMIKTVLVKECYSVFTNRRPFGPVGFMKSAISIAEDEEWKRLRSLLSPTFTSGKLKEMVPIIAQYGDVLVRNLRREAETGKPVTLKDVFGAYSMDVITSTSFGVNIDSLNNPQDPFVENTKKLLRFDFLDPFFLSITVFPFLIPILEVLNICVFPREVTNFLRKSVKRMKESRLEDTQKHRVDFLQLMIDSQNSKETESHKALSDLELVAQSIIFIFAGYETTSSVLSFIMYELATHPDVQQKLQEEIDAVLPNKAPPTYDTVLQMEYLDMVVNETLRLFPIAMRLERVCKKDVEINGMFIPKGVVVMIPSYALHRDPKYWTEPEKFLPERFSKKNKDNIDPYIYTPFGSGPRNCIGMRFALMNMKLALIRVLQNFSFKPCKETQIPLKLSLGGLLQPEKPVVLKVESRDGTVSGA", "assay": "qHTS Assay for Inhibitors and Substrates of Cytochrome P450 3A4 (AID 884); further: on the % scale 0 is the no-effect control and ±100 the full control effect; nearly all actives have a fitted effect of over 50% in size", "settings": "recombinant CYP3A4, Luciferin-PPXE luminescence; series mostly up to 57.1 µM; activity change, negative = inhibition: at the top concentration", "procedure,_shortened": "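20 nM human CYP3A4 with 25 uM Luciferin-PPXE (at KM) in 200 mM KPO4, preincubated 10 min with compound; NADPH regeneration started a 60 min RT reaction. Luciferin detected by luminescence, normalized to 57 uM ketoconazole as full inhibition.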", "values": [{"smiles": "CC(=O)Oc1cccc(C(=O)O)c1OC(C)=O", "activity change, negative = inhibition": "-10.9%"}, {"smiles": "Cc1c(O)c(=O)ccn1C", "activity change, negative = inhibition": "-11.6% [at 11.4 µM]"}, {"smiles": "COc1cc(S(C)=O)ccc1-c1nc2ncccc2[nH]1", "note": "(centres undefined)", "activity change, negative = inhibition": "-19.9%"}, {"smiles": "O=C(O)[C@H]1CN(C/C=C/P(=O)(O)O)CCN1", "activity change, negative = inhibition": "-16.3%"}, {"smiles": "NCC(O)CC(=O)O", "note": "(centres undefined)", "activity change, negative = inhibition": "11.4%"}]}, {"biological_target": "Cytochrome P450 3A4 (Homo sapiens) (UniProt P08684)", "assay": "qHTS Assay for Activators of Cytochrome P450 3A4 (AID 885); further: nearly all actives have a fitted effect of over 65% in size; further: potency means the concentration at half of the fitted maximal effect", "settings": "recombinant CYP3A4, Luciferin-PPXE luminescence, 60 min; series mostly up to 57.1 µM; activity change, positive = activation: at the top concentration", "procedure,_shortened": "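Steps: enzyme/substrate mix dispensed; compound added, 10 min RT; NADPH regeneration solution added, 60 min RT; luciferin detection buffer stops reaction; 20 min later luminescence measured.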", "values": [{"smiles": "CCSc1ccc2c(c1)N(CCCN1CCN(C)CC1)c1ccccc1S2", "activity change, positive = activation": "-37.3% [at 25.6 µM]"}, {"smiles": "Cc1cc(-c2ccc(N=Nc3ccc4c(S(=O)(=O)O)cc(S(=O)(=O)O)c(N)c4c3O)c(C)c2)ccc1N=Nc1ccc2c(S(=O)(=O)O)cc(S(=O)(=O)O)c(N)c2c1O", "activity change, positive = activation": "-66.2%"}, {"smiles": "Cc1cccc(C)c1NC(=O)C1CCCCN1C", "note": "(centres undefined)", "activity change, positive = activation": "-38.4%"}, {"smiles": "O=C(CCCCCCCCCCCCC1CCCC1)Nc1ccc(S(=O)(=O)c2ccc(NC(=O)CCCCCCCCCCCCC3CCCC3)cc2)cc1", "activity change, positive = activation": "-38.7%"}, {"smiles": "CC(=O)[C@H]1CC[C@H]2[C@@H]3C=CC4=CC(=O)CC[C@@]4(C)[C@H]3CC[C@]12C", "Potency": "7.94 µM (active)"}, {"smiles": "C=C1C(CCl)(CCl)C2(Cl)C(Cl)C(Cl)C1(Cl)C2(Cl)Cl", "note": "(centres undefined)", "activity change, positive = activation": "-61.9%"}, {"smiles": "CC(C)c1nc(N(C)S(C)(=O)=O)nc(-c2ccc(F)cc2)c1/C=C/C(O)CC(O)CC(=O)O", "note": "(centres undefined)", "activity change, positive = activation": "-58.7%"}, {"smiles": "Cc1cc(C)c(NC(=O)C[C@H](CC(=O)O)c2cccc3ccccc23)c(C(=O)N2CCC3(CCCC3)CC2)c1", "activity change, positive = activation": "-83.6%"}, {"smiles": "C[C@@](Cc1ccc(O)c(O)c1)(NN)C(=O)O", "activity change, positive = activation": "-70.1%"}, {"smiles": "CCCc1nc(C(C)(C)O)c(C(=O)OCc2oc(=O)oc2C)n1Cc1ccc(-c2ccccc2-c2nn[nH]n2)cc1", "activity change, positive = activation": "-57.1%"}, {"smiles": "O=C1c2ccccc2C(=O)c2c1ccc(O)c2O", "activity change, positive = activation": "-71.8%"}]}, {"biological_target": "Cytochrome P450 2D6 (Homo sapiens) (UniProt P10635)", "sequence (P10635 whole entry, looked up)": "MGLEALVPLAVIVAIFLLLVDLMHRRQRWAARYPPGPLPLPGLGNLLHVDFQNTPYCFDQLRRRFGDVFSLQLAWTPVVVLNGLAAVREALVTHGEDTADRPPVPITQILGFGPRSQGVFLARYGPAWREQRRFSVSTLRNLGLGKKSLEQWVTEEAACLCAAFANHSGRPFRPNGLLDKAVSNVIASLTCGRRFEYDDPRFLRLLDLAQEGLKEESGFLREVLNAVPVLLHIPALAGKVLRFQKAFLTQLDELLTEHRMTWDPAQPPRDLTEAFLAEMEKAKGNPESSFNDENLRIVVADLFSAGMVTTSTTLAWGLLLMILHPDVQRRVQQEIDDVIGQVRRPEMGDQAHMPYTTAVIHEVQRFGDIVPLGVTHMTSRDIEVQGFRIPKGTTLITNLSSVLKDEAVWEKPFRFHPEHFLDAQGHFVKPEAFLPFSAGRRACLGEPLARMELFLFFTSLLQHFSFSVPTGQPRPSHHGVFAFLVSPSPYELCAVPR", "assay": "qHTS Assay for Inhibitors and Substrates of Cytochrome P450 2D6 (AID 891); further: nearly all actives have a fitted effect of over 60% in size; further: potency means the concentration at half of the fitted maximal effect;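 on activity change, negative = inhibition: luciferin methyl ether substrate demethylated by CYP2D6 with NADPH regeneration; on the % scale 0 is the no-effect control and ±100 the full control effect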", "settings": "recombinant CYP2D6, luciferin-ME EGE luminescence; series mostly up to 11.4 µM; activity change, negative = inhibition: at the top concentration", "procedure,_shortened": "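Human CYP2D6 (5 nM) with 30 uM Luciferin-ME EGE (at Km) in 100 mM KPO4, compound preincubated 10 min, then NADPH regeneration system for 60 min at room temperature. Luciferin read by luminescence; normalized to 1.43 uM quinidine.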", "units": {"activity change, negative = inhibition": "%"}, "values": [{"smiles": "CCSc1ccc2c(c1)N(CCCN1CCN(C)CC1)c1ccccc1S2", "Potency": "2.51 µM (active)"}, {"smiles": "Cc1cc(-c2ccc(N=Nc3ccc4c(S(=O)(=O)O)cc(S(=O)(=O)O)c(N)c4c3O)c(C)c2)ccc1N=Nc1ccc2c(S(=O)(=O)O)cc(S(=O)(=O)O)c(N)c2c1O", "Potency": "15.8 µM (active)"}, {"smiles": "Cc1c(O)c(=O)ccn1C", "activity change, negative = inhibition": 7.82}, {"smiles": "CN1CCc2c(c3ccccc3n2Cc2ccccc2)C1", "Potency": "3.16 µM (active)"}, {"smiles": "CCCOc1cc(N)ccc1C(=O)OCCN(CC)CC", "Potency": "2 µM (active)"}]}, {"test_system": "not listed separately", "assay": "Confirmation and Secondary Assay for Modulators of Hemoglobin Beta Chain Splicing at IVS2 654 locus (AID 910);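 further: HeLa cells stably carrying EGFP split by mutant beta-globin IVS2-654 intron; per-well total GFP intensity by laser scanning cytometry after 2-day treatment; % of control where 0% means no effect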", "settings": "HeLa EGFP-654 splicing reporter, GFP fluorescence, 48 h; series mostly up to 46.1 µM; activation (splicing correction): at the top concentration", "procedure,_shortened": "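Readout: per-well total peak green fluorescence (488 nm ex, 500–520 nm em) from objects 5–250 µm, reflecting correct splicing of an EGFP-654 reporter. Compounds were applied for 2 days at 37 °C to overnight-plated HeLa EGFP-654 cells; controls were DMSO and 500 nM IVS2-654 PNA.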", "values": [{"smiles": "N#Cc1ccc2c(c1)N(CCCN1CCC(O)CC1)c1ccccc1S2", "activation (splicing correction)": "4.8%"}, {"smiles": "CC(=O)Oc1cccc2c1C(=O)c1c(OC(C)=O)cc(C(=O)O)cc1C2=O", "activation (splicing correction)": "-3%"}, {"smiles": "Cc1cccc(C)c1NC(=O)C1CCCCN1C", "note": "(centres undefined)", "activation (splicing correction)": "3.25%"}, {"smiles": "CC1CCCC(C)N1NC(=O)c1ccc(Cl)c(S(N)(=O)=O)c1", "note": "(centres undefined)", "activation (splicing correction)": "13.1%"}, {"smiles": "C=CC(C)(O)CC/C=C(\\C)CCC=C(C)C", "note": "(centres undefined)", "activation (splicing correction)": "0.799% [at 38.3 µM]"}, {"smiles": "CC(=O)N=c1sc(S(N)(=O)=O)nn1C", "activation (splicing correction)": "4.33%"}, {"smiles": "O=C(O)[C@H]1C(=CCO)O[C@H]2CC(=O)N12", "activation (splicing correction)": "4.51%"}, {"smiles": "CC1CCC(NC(=O)N(CCCl)N=O)CC1", "note": "(centres undefined)", "activation (splicing correction)": "-2.75%"}, {"smiles": "O=C(CCCCCCCCCCCCC1CCCC1)Nc1ccc(S(=O)(=O)c2ccc(NC(=O)CCCCCCCCCCCCC3CCCC3)cc2)cc1", "activation (splicing correction)": "2.59%"}, {"smiles": "CC(C)c1nc(N(C)S(C)(=O)=O)nc(-c2ccc(F)cc2)c1/C=C/C(O)CC(O)CC(=O)O", "note": "(centres undefined)", "activation (splicing correction)": "-0.449%"}, {"smiles": "CC(=O)Nc1ccc(OC(=O)c2ccccc2O)cc1", "activation (splicing correction)": "-0.409%"}, {"smiles": "CC(=O)Oc1cccc(C(=O)O)c1OC(C)=O", "activation (splicing correction)": "2.22%"}, {"smiles": "O=C(O)CCC(=O)c1ccc(-c2ccccc2)cc1", "activation (splicing correction)": "6.8%"}, {"smiles": "CC[C@H]1OC(=O)[C@H](C)[C@@H](O[C@H]2C[C@@](C)(OC)[C@@H](O)[C@H](C)O2)C(C)[C@@H](O[C@@H]2O[C@H](C)C[C@H](N(C)C)[C@@H]2O)[C@](C)(OC)C[C@@H](C)C(=O)[C@H](C)[C@@H](O)[C@]1(C)O", "note": "(some centres undefined)", "activation (splicing correction)": "3.82%"}, {"smiles": "COc1cc(S(C)=O)ccc1-c1nc2ncccc2[nH]1", "note": "(centres undefined)", "activation (splicing correction)": "6.65%"}, {"smiles": "CCCc1nc(C(C)(C)O)c(C(=O)OCc2oc(=O)oc2C)n1Cc1ccc(-c2ccccc2-c2nn[nH]n2)cc1", "activation (splicing correction)": "-2.6%"}, {"smiles": "CCOC(=O)C1=C(COCCN)NC(C)=C(C(=O)OC)C1c1ccccc1Cl", "note": "(centres undefined)", "activation (splicing correction)": "0.54% [at 38.3 µM]"}, {"smiles": "CN1CCc2c(c3ccccc3n2Cc2ccccc2)C1", "activation (splicing correction)": "-1.69%"}, {"smiles": "NCC(O)CC(=O)O", "note": "(centres undefined)", "activation (splicing correction)": "6.45%"}, {"smiles": "O=C1c2ccccc2C(=O)c2c1ccc(O)c2O", "activation (splicing correction)": "3.96%"}]}, {"test_system": "not listed separately", "assay": "Cell Viability - LYMP2-001 (AID 921); further: nearly all actives have a fitted effect of over 70% in size; further: potency means the concentration at half of the fitted maximal effect;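 on activity change, negative = cytotoxic: 0% = DMSO only and full inhibition = tetraoctylammonium bromide control wells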", "settings": "LYMP2-001 lymphoblastoid cell viability; series mostly up to 92.2 µM; activity change, negative = cytotoxic: at the top concentration", "procedure,_shortened": "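Cellular ATP loss read by luciferase luminescence after 24 h compound exposure at 37 C in complete medium. LYMP2-001 lymphoblastoid cells, 2500/well; qHTS concentration-response data fitted with Hill equation for AC50.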", "units": {"activity change, negative = cytotoxic": "%"}, "values": [{"smiles": "CC[C@H]1OC(=O)[C@H](C)[C@@H](O[C@H]2C[C@@](C)(OC)[C@@H](O)[C@H](C)O2)[C@H](C)[C@@H](O[C@@H]2O[C@H](C)C[C@H](N(C)C)[C@H]2O)[C@](C)(O)C[C@@H](C)CN(C)[C@H](C)[C@@H](O)[C@]1(C)O", "activity change, negative = cytotoxic": -10.3}, {"smiles": "C[C@H](CCC(=O)O)[C@H]1CC[C@H]2[C@@H]3CC[C@@H]4C[C@H](O)CC[C@]4(C)[C@H]3C[C@H](O)[C@]12C", "activity change, negative = cytotoxic": -12}, {"smiles": "C=C1C(CCl)(CCl)C2(Cl)C(Cl)C(Cl)C1(Cl)C2(Cl)Cl", "note": "(centres undefined)", "Potency": "39.8 µM (active)"}]}]}
